Sm TGR inh = inhibitors of Schistosoma mansoni thioredoxin glutathione reductase. Q962Y6. purified TGR, DTNB reduction, TNB absorbance 405 nm. Potency, µM (series often up to 114 µM), actives largely listed as inhibitors. 3% of 360,000 active; also: nearly all actives have a fitted effect of over 60% in size
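Kinetic colorimetric format: TGR-catalysed, NADPH-driven DTNB reduction monitored via TNB absorbance. Enzyme dispensed at 20 nM; compound exposure 15 min at room temperature before reaction start.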
HCMV antiviral = blocks human cytomegalovirus replication | HFF cells, HCMV-luciferase reporter, 72 h; stronger effect = lower value | activity change, negative = inhibition, % at 57.5 µM | 4.5% of 410,000 active; in the data active = activity change below about -60%; inconclusive = no clear call, values can overlap the other calls; inactive = above about -39%
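Luciferase read-out from HCMV-luciferase-infected HFFs (MOI 1 PFU/cell) 72 h post infection at 37C; compounds added after 16 h cell attachment; activity normalized between buffer-only basal and Salinomycin (10uM) inhibitor controls.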
Pf growth 96h = P. falciparum growth inhibition at 96 hour, primary screen for plastid delayed-death inhibitors; P. falciparum luciferase reporter growth, 96 h; AID 504834; Potency, µM (series often up to 28.7 µM), most hits filed as inhibitors; 6.9% of 320,000 active
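Delayed-death screen, second-generation endpoint: infected erythrocytes, 2% hematocrit, 0.05% parasitemia final; 96 hours at 37 C, 5% CO2; luciferase detection reagent; luminescence decrease equals reduced growth.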
FBPA Giardia inh = Giardia lamblia aldolase inhibition. A8B2U2. purified Giardia FBPA. Potency, µM (top dose mostly 59.6 µM), usual class: inhibitors. 0.71% of 290,000 active. AID 2451; also: nearly all actives have a fitted effect of over 55% in size
Target sequence (A8B2U2 whole entry, looked up): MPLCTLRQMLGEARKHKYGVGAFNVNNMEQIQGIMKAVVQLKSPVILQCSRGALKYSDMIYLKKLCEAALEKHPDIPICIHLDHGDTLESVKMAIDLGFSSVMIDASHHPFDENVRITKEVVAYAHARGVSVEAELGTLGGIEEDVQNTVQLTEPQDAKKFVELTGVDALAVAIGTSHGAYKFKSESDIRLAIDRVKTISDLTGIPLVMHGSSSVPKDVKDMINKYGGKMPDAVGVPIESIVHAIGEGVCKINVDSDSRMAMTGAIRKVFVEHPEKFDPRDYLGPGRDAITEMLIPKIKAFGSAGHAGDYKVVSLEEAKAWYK
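Giardia FBPA (40 nM reagent) was preincubated 10 min at RT with compound (up to 57.5 uM final), then substrate plus GAPDH/TPI/NAD/arsenate coupling system with diaphorase/resazurin was added; resorufin fluorescence (525/598 nm) was read after 20 min.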
Pf growth 48h = P. falciparum growth inhibition at 48 hours (one generation). P. falciparum luciferase growth in erythrocytes, 48 h. Potency, µM (doses to about 28.7 µM), most hits filed as inhibitors. 5.9% of 310,000 active. AID 504832
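Luminescence readout; reporter = integrated firefly luciferase in P. falciparum. RBC culture at 2% hematocrit, 0.1% parasitemia final, 37 C/5% CO2; decreased signal taken as growth inhibition.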
Each line names hits and unclear results; the compound was inactive in the other large screens; ! = not confirmed by another sample. This is a sample that favours compounds with a hit; in the whole collection about 14% have one here. Unless noted, calls follow the shape of the dose curve; as a rule, active = well fitted curve in the direction sought with a large enough effect; inconclusive = small, poorly fitted or top-dose-only effect, or another doubt; inactive = no such curve, though single readings can be large; an effect the other way counts as inactive or inconclusive.

CC(=O)Nc1cccc(N/C(N)=N/c2nc(C)cc(C)n2)c1	Pf growth 48h inconclusive
COc1ccc(-c2ccc(CCC(=O)O)n2CC(=O)Nc2ccccc2C)cc1	Sm TGR inh inconclusive, Pf growth 96h inconclusive
Cc1ccc(S(=O)(=O)N/N=C\c2ccc([N+](=O)[O-])o2)cc1	Sm TGR inh 20µM, HCMV antiviral inconclusive
Cc1ccc2nc(SCC(=O)NNC(=O)c3ccccc3)[nH]c2c1	none
Cc1ccsc1/C=N/NC(=S)NCc1ccccc1	Pf growth 48h 2.9µM
Cc1ccccc1-c1nc(CS(=O)CC(=O)NCc2ccccc2)c(C)o1 (stereo not drawn)	Sm TGR inh 22µM, Pf growth 96h inconclusive (no result: Pf growth 48h)
O=C(CSc1n[nH]c(-c2ccncc2)n1)Nc1ccc(F)cc1	FBPA Giardia inh inconclusive
CCCCCC(=O)NNC(=S)NC(=O)c1cccc([N+](=O)[O-])c1	Sm TGR inh 1.6µM, Pf growth 96h inconclusive, FBPA Giardia inh inconclusive
CCn1c(=O)c(C(=O)CN2c3ccccc3CC2C)c(N)n(Cc2ccccc2)c1=O (stereo not drawn)	Pf growth 96h inconclusive, Pf growth 48h inconclusive
COc1ccc(NC(=O)c2ccc3ccccc3c2OC)cc1	none (no result: Sm TGR inh, Pf growth 96h, FBPA Giardia inh, Pf growth 48h)
COc1ccc2oc(=O)c(/C(C)=N/Nc3ccccc3)cc2c1	Sm TGR inh 44.7µM
CCOC(=O)C1=C(N)Oc2cc(O)ccc2C1c1ccccc1 (stereo not drawn)	none
COC(=O)[C@]12CCCCC=C1N(Cc1ccc3c(c1)OCO3)C(=O)[C@H](CC(=O)N1CCSCC1)C2	none (no result: Sm TGR inh, Pf growth 96h, FBPA Giardia inh, Pf growth 48h)
O=C1NC2(CCCCC2)N=C1c1ccc(F)cc1	HCMV antiviral -74, Pf growth 48h inconclusive
Cc1cc(C(=O)COC(=O)C(C)NC(N)=O)c(C)n1Cc1ccco1 (stereo not drawn)	none
C=CCOc1cccc(/C=C2\C(=O)N(Cc3ccc(C)cc3)C(C)=C2C(=O)OC)c1	Pf growth 96h 6.6µM, Pf growth 48h 15µM
Cc1ccc(C2CN(C)C3(C(=O)Nc4ccccc43)C23COc2ccccc2C3=O)cc1 (stereo not drawn)	Pf growth 96h inconclusive, Pf growth 48h 15µM
CCOc1ccc(Nc2n[nH]c(=S)s2)cc1	Pf growth 96h 2.9µM, Pf growth 48h inconclusive
C=CCc1cccc(/C=C/c2cc(=O)c3ccccc3[nH]2)c1O	Pf growth 48h 0.131µM
Oc1ccc2ccccc2c1C=Nc1ccc(Cl)cn1	Pf growth 96h 13µM, FBPA Giardia inh inconclusive
C/C(=N\Nc1nc(N2CCCCCC2)nc(N2CCCCCC2)n1)c1ccccc1	HCMV antiviral -66, Pf growth 48h inconclusive
Cc1ccc(CNCC(O)c2ccccc2)s1 (stereo not drawn)	Pf growth 48h 12µM
COCCNc1nc(C)nc2c1nc(-c1ccccc1)n2C1CCN(Cc2ccccc2)C1 (stereo not drawn)	none (no result: Sm TGR inh, HCMV antiviral, Pf growth 96h, Pf growth 48h)
COc1ccc(N2CCN(C(=O)CN(C)S(=O)(=O)c3cccs3)CC2)cc1	HCMV antiviral -99.8!
CC(=O)O[C@H]1C2=C(C(=O)[C@H]3O[C@@H]31)[C@@H]1[C@@H]3[C@@H](C)OC=C4[C@H](O)[C@H]5O[C@@H]5C(=O)[C@]43C2O[C@H]1C	none (no result: Sm TGR inh, HCMV antiviral, Pf growth 96h, Pf growth 48h)
CCC(C)NC(=O)C1CCCN(S(=O)(=O)c2ccc3c(c2)CC(C)N3C(C)=O)C1 (stereo not drawn)	none
O=C(CSc1ncnc2nc[nH]c12)c1ccc2ccccc2c1	Pf growth 96h 5.2µM
CC(Oc1ccc(-c2ccccc2)cc1)C(=O)N/N=C/c1cccnc1 (stereo not drawn)	Pf growth 48h inconclusive (no result: FBPA Giardia inh)
O=C(Cn1nnc(-c2cccs2)n1)NCc1ccccc1	none
CCOc1ccc(NC(=O)Cc2cccc3ccccc23)c([N+](=O)[O-])c1	HCMV antiviral -73.5
CC1(c2nnc(Cc3ccccc3)o2)CC(c2ccccc2[N+](=O)[O-])=NO1 (stereo not drawn)	Sm TGR inh 3.16µM (no result: HCMV antiviral, FBPA Giardia inh)
COc1ccc(NCc2nnc(-c3ccccc3)o2)cc1	Pf growth 96h inconclusive (no result: FBPA Giardia inh)
O=C(c1ccc(NS(=O)(=O)c2cccc(F)c2)cc1)N1CCCC1	none (no result: FBPA Giardia inh)
Oc1ccc(Nc2nc(-c3ccccc3O)nc3ccccc23)cc1	Pf growth 96h inconclusive, FBPA Giardia inh inconclusive
OC(c1ccc(F)cc1)c1nc(-c2cccc(F)c2)cs1 (stereo not drawn)	none (no result: Sm TGR inh, Pf growth 96h, FBPA Giardia inh, Pf growth 48h)
Cc1cc(NC(=O)c2c(C)noc2C)no1	none
CCn1c(=O)c(C(=O)CN2CCN(S(=O)(=O)c3ccccc3)CC2)c(N)n(Cc2ccccc2)c1=O	Pf growth 96h inconclusive
CCc1nnc(NC(=O)CN2CCN(Cc3ccc(F)cc3)CC2)s1	FBPA Giardia inh inconclusive, Pf growth 48h inconclusive
Cc1ccc(S(=O)(=O)N2CCN(c3ccnc4cc(Cl)ccc34)CC2)cc1	HCMV antiviral -61, Pf growth 96h inconclusive, Pf growth 48h 10µM
Cc1ccc(S(=O)(=O)N2[C@H](c3ccc(Cl)cc3)CC(=O)[C@@H]3CN(S(=O)(=O)c4ccccc4C)[C@H](c4ccc(Cl)cc4)C[C@@H]32)cc1	HCMV antiviral -89 (no result: Sm TGR inh, Pf growth 96h, FBPA Giardia inh, Pf growth 48h)

Screening data (PubChem)
